PubChem BioAssay (Tox21)
Where “and” joins values, the source holds several entries; their conditions need not be identical. Identical values can stand only once. Results filed as inconclusive are left out. Where a structure was tested more than once in an assay, its records may differ in their call. Calls of active or inactive are those of the source. Unless noted, calls come from the whole dose curve; as a rule, active = well fitted curve in the direction sought with a large enough effect in the repeat runs; inconclusive = weak or mixed curves; inactive = no such curve, though single readings can be large; an effect the other way counts as inactive or inconclusive.

Tests used:
[1] = qHTS assay to identify small molecule antagonists of the thyroid receptor (TR) signaling pathway (AID 743065); note: series mostly up to about 70 µM; nearly all actives have a fitted effect of over 55% in size
Procedure, shortened: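 GH3.TRE-Luc rat pituitary cells (two TREs driving luciferase) were dosed with compound, then stimulated with 1 nM T3 (final) for 23.5 h at 37 C. ONE-Glo luminescence was the read-out, with CellTiter-Fluor fluorescence as the cytotoxicity counter-screen.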

[2] = test system: thyroid hormone receptor (rat, GH3 cells); experiment: qHTS assay to identify small molecule agonists of the thyroid receptor (TR) signaling pathway (AID 743066; calls by dose curve)
[3] = target: Estrogen receptor (Homo sapiens) (UniProt P03372); experiment: qHTS assay to identify small molecule antagonists of the estrogen receptor alpha (ER-alpha) signaling pathway (AID 743069; active = well fitted curve in the direction sought with a large enough effect in the signal ratio in the repeat runs, not every such curve was filed as active; the % refers to the signal ratio)
Procedure, shortened: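 Reporter cells (ER-alpha-bla, HEK293 background) are conditioned overnight in stripped-serum medium (2% charcoal-stripped FBS). Compound and 17beta-estradiol exposure runs 18 hr at 37C, 5% CO2.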

[4] = qHTS assay to identify small molecule antagonists of the estrogen receptor alpha (ER-alpha) signaling pathway - cell viability counter screen (AID 743074; calls by dose curve;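 note: HEK293 cells carrying ER-alpha-UAS-bla reporter stimulated with 17beta-estradiol; nearly all actives have a fitted effect of over 45% in size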)
[5] = target: Estrogen receptor (Homo sapiens) (UniProt P03372); experiment: qHTS assay to identify small molecule agonists of the estrogen receptor alpha (ER-alpha) signaling pathway (AID 743075; calls by dose curve;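 note: HEK293 GripTite cells with ER-alpha and UAS-driven beta-lactamase reporter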)
[6] = target: Estrogen receptor (Homo sapiens) (UniProt P03372); experiment: qHTS assay to identify small molecule agonists of the estrogen receptor alpha (ER-alpha) signaling pathway using the BG1 cell line (AID 743079); note: nearly all actives have a fitted effect of over 20% in size
[7] = qHTS assay to identify small molecule antagonists of the estrogen receptor alpha (ER-alpha) signaling pathway using the BG1 cell line (AID 743080; calls by dose curve;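 note: BG1 cells stimulated with 17beta-estradiol alongside compound; series mostly up to about 70 µM; nearly all actives have a fitted effect of over 25% in size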)
Procedure, shortened: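 BG1Luc4E2, endogenous ER-alpha, 4xERE-luc; 5 d charcoal-stripped FBS, phenol red free; 24 h plating; cpd + 17beta-estradiol 21.5 h, 37 C/5% CO2; CellTiter-Fluor viability 30 min, then ONE-Glo luciferase 30 min RT.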

Aromatase (Homo sapiens) = Aromatase (Homo sapiens) (UniProt P11511); experiment: qHTS assay to identify aromatase inhibitors (AID 743083); note: nearly all actives have a fitted effect of over 55% in size; note: potency is the fitted concentration of half-maximal effect
[8] = target: Aryl hydrocarbon receptor (Homo sapiens) (UniProt P35869); experiment: qHTS assay to identify small molecule that activate the aryl hydrocarbon receptor (AhR) signaling pathway (AID 743085);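 note: HG2L7.5c1 human HepG2 liver cells with stably integrated DRE-driven firefly reporter; series mostly up to about 70 µM; nearly all actives have a fitted effect of over 15% in size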
Procedure, shortened: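 Reporter assay in engineered HepG2 line HG2L7.5c1, whose plasmid carries twenty dioxin responsive elements upstream of firefly luciferase. Treatment lasted 24 h at 37C; ONE-Glo luminescence gauged induction.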

[9] = qHTS assay for small molecule agonists of the antioxidant response element (ARE) signaling pathway (AID 743202; active = well fitted activation curve with a large enough effect in the signal ratio in the repeat runs, not every such curve was filed as active; the % refers to the signal ratio; note: potency is the fitted concentration of half-maximal effect)
Procedure, shortened: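 Agonist mode reporter screen: HepG2 cells with ARE-controlled beta-lactamase are incubated with test compounds for 16 h at 37 C, and beta-lactamase activity is measured as fluorescence of cleaved B/G FRET substrate.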

[10] = qHTS assay for small molecule agonists of the antioxidant response element (ARE) signaling pathway - cell viability counter screen (AID 743203; calls by dose curve; note: nearly all actives have a fitted effect of over 55% in size; note: potency is the fitted concentration of half-maximal effect)
Procedure, shortened: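 HepG2 cells carrying ARE-driven beta-lactamase; 2,000 cells/well; 5 hrs plating; compound pinned from DMSO; 16 hrs 37C/5% CO2; CellTiter-Glo added; 30 min RT; luminescence.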

[11] = qHTS assay for small molecule activators of the heat shock response signaling pathway - cell viability counter screen (AID 743209); note: nearly all actives have a fitted effect of over 50% in size
Procedure, shortened: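 Luminescence from CellTiter-Glo, added after the beta-lactamase FRET read, gave the viability signal. Cells were HSE-bla HeLa treated with DMSO-dissolved compounds for 5 h at 37 C following overnight plating.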

[12] = qHTS assay for small molecule activators of the heat shock response signaling pathway (AID 743210; active = well fitted activation curve with a large enough effect in the signal ratio in the repeat runs, with a control signal flat, not every such curve was filed as active; the % refers to the signal ratio;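 note: HeLa cells with beta-lactamase reporter driven by heat shock elements; series mostly up to about 63 µM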)
Procedure, shortened: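 Quantitative high-throughput format using an engineered HeLa line in which heat shock response elements drive beta-lactamase; after 5 h with compound, cells received a B/G FRET substrate and fluorescence was read.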

[13] = qHTS assay to identify small molecule antagonists of the thyroid receptor (TR) signaling pathway - cell viability counter screen (AID 743064); note: nearly all actives have a fitted effect of over 50% in size; note: potency is the fitted concentration of half-maximal effect
Procedure, shortened: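 Same-well viability check: GH3.TRE-Luc cells stimulated with 1 nM T3 alongside test compound for 23.5 h, followed by CellTiter-Fluor fluorescence.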

[14] = qHTS assay to identify small molecule antagonists of the estrogen receptor alpha (ER-alpha) signaling pathway using the BG1 cell line - cell viability counter screen (AID 743081);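 note: compound given together with 17beta-estradiol as the ER stimulus; series mostly up to about 70 µM; nearly all actives have a fitted effect of over 45% in size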
[15] = qHTS assay to identify small molecule that activate the aryl hydrocarbon receptor (AhR) signaling pathway - cell viability counter screen (AID 743086);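 note: HepG2 liver cells carrying the AhR DRE luciferase reporter; series mostly up to about 70 µM; nearly all actives have a fitted effect of over 45% in size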
Procedure, shortened: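 HepG2-AhR-luc (HG2L7.5c1) cells, 4000/well, treated 24 h at 37 C with compound; viability measured as CellTiter-Fluor fluorescence after 30 min in the same wells as the luciferase read.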

[16] = qHTS assay to identify small molecule antagonists of the peroxisome proliferator-activated receptor gamma (PPARg) signaling pathway - cell viability counter screen (AID 743194); note: nearly all actives have a fitted effect of over 55% in size
Procedure, shortened: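 Cytotoxicity counter screen in PPARg-bla HEK293H cells, same wells as reporter assay. Compounds plus 50 nM rosiglitazone (final) for 17 h at 37 C, then viability read by CellTiter-Glo luminescence.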

[17] = qHTS assay to identify aromatase inhibitors - cell viability counter screen (AID 743084); note: potency is the fitted concentration of half-maximal effect
[18] = target: Peroxisome proliferator-activated receptor gamma (Homo sapiens) (UniProt P37231); experiment: qHTS assay to identify small molecule agonists of the peroxisome proliferator-activated receptor gamma (PPARg) signaling pathway (AID 743094; active = well fitted activation curve with a large enough effect in the signal ratio in the repeat runs, not every such curve was filed as active; the % refers to the signal ratio)
Procedure, shortened: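 Beta-lactamase FRET fluorescence was the read-out after a 1 h room-temperature substrate step, following 17 h compound treatment at 37C of HEK293H cells expressing a UAS-driven bla reporter responsive to PPARg.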

[19] = target: Peroxisome proliferator-activated receptor gamma (Homo sapiens) (UniProt P37231); experiment: qHTS assay to identify small molecule antagonists of the peroxisome proliferator-activated receptor gamma (PPARg) signaling pathway (AID 743191; calls by dose curve; note: series mostly up to about 63 µM; nearly all actives have a fitted effect of over 30% in size)
Procedure, shortened: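 GeneBLAzer PPARg UAS-bla HEK293H cells, 5 h post-plating, exposed to compounds 17 h at 37C. LiveBLAzer B/G FRET substrate added for 1 h at room temperature; beta-lactamase reporter read by fluorescence intensity.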

Measured: Potency

Chain of Estrogen receptor (Homo sapiens) (P03372 whole entry, looked up): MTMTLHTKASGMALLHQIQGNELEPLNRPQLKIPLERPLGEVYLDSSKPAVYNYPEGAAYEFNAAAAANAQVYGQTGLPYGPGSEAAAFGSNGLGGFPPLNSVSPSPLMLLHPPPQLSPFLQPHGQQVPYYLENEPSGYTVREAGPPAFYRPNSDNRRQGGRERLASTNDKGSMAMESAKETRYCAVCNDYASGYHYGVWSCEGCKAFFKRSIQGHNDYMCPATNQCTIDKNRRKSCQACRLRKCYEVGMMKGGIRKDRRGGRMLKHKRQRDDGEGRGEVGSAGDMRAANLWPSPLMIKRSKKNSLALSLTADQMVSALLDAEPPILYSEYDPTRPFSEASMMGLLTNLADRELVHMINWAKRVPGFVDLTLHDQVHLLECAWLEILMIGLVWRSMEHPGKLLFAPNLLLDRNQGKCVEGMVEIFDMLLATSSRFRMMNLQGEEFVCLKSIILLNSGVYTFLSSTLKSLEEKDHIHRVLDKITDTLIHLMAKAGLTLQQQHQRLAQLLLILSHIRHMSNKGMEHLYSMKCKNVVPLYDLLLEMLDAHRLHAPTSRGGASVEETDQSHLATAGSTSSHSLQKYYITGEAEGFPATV
Chain of Aryl hydrocarbon receptor (Homo sapiens) (P35869 whole entry, looked up): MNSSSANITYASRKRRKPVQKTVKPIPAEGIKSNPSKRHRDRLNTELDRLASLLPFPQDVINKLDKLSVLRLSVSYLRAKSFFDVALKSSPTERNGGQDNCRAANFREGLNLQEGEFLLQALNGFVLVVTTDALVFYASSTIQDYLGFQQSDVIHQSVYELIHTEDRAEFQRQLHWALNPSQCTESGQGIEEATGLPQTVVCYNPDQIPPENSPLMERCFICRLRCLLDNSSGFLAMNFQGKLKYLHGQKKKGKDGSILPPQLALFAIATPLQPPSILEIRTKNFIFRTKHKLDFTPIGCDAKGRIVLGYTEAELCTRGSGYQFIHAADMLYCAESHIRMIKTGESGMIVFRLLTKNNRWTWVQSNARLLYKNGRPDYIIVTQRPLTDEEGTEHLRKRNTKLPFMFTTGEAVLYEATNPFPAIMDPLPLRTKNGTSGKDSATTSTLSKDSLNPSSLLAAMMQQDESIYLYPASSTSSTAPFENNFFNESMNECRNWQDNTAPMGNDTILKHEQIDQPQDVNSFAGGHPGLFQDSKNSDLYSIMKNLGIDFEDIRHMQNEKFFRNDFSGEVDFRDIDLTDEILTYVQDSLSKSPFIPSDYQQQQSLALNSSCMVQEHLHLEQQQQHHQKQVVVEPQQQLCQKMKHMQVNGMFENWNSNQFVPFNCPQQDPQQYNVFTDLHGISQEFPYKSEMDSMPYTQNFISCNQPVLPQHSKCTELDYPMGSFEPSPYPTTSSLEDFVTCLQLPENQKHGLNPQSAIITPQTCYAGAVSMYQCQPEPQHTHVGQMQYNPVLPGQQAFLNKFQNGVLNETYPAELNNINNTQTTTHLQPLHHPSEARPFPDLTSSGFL
Chain of Peroxisome proliferator-activated receptor gamma (Homo sapiens) (P37231 whole entry, looked up): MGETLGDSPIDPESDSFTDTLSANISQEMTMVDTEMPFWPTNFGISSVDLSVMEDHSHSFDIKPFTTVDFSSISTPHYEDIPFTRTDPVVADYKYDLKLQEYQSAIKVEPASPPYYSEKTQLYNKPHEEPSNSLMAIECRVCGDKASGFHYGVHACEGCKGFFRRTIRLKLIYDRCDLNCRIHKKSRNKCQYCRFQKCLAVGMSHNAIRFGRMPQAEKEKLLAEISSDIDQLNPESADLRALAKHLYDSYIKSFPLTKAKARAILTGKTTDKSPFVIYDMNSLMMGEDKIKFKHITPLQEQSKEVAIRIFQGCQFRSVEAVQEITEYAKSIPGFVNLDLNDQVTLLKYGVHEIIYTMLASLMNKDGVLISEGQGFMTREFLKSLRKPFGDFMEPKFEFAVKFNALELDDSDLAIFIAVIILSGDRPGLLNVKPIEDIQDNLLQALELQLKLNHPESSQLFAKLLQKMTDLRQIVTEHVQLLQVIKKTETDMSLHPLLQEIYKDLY
Chain of Aromatase (Homo sapiens) (P11511 whole entry, looked up): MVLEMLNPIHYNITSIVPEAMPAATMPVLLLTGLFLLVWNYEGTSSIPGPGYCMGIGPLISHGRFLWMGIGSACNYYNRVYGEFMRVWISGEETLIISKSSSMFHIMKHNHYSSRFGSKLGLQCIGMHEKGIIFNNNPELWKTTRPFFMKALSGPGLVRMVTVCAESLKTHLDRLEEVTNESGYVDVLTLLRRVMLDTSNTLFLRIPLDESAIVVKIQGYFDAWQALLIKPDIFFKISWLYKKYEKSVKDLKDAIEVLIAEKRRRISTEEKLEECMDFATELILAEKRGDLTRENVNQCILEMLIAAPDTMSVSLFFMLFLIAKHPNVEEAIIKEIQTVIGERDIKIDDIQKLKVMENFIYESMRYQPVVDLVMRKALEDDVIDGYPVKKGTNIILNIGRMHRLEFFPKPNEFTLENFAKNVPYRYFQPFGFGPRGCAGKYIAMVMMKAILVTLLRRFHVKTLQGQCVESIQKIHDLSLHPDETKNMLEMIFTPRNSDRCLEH

O=C(O)Cn1c(=O)n(Cc2ccc(Br)cc2F)c(=O)c2ccc(Cl)cc21
not listed: [13] | [14] | [15] | [16] | [17] | [18] | [19]
inactive: all other assays above

CCCCCCCCCCCCCCCC(=O)OC(C)C
inactive: [13] | [1] | [2] | [4] | [14] | [15] | [16] | [9] | [10] | [11]

CCCCCCCCCCN
not listed: [3] | [4] | [5] | [6] | [7] | [16] | [18] | [19]
inactive: all other assays above

C=Cc1ccc(C)cc1
not listed: [3] | [4] | [5] | [6] | [7] | [8] | [13]
inactive: all other assays above

CC(CCl)OP(=O)(OC(C)CCl)OC(C)CCl (stereo unspecified)
not listed: [1] | [2] | [13] | [16]
inactive: all other assays above

CC(O)CC(C)(C)O (stereo unspecified)
not listed: [3] | [4] | [5] | [6] | [7] | [8] | [16] | [19]
inactive: all other assays above

c1ccc(Oc2ccccc2)cc1
not listed: [3] | [5] | [6] | [7] | [8] | [16] | [18] | [19]
inactive: all other assays above

CN/C(=C\[N+](=O)[O-])NCCSCc1csc(CN(C)C)n1
not listed: [3] | [5] | [6] | [7] | [8] | [16]
inactive: all other assays above

O=C1c2ccccc2CCc2ccccc21
not listed: [3] | [5] | [6] | [7] | [13] | [16]
inactive: all other assays above

CCNc1ccccc1
not listed: [3] | [5] | [6] | [7] | [8] | [16] | [19]
inactive: all other assays above

CCO[Si](CCCN)(OCC)OCC
not listed: [1] | [2] | [8]
inactive: all other assays above

C=CCc1ccc(OC)c(OC)c1
not listed: [3] | [5] | [6] | [7] | [16] | [19]
inactive: all other assays above

CC(C)CC(=O)CC(C)CC(C)C (stereo unspecified)
not listed: [3] | [5] | [6] | [7] | [8] | [16]
inactive: all other assays above

C=CC[N+](C)(C)CC=C
not listed: [3] | [5] | [6] | [7] | [8] | [12]
inactive: all other assays above

Cc1ccc(C(C)C)c(O)c1
active: [13] 61.1 µM
61.1 µM (active) and inactive: [10]
inactive and 61.1 µM (active): [17]
inactive and 54.5 µM (active): Aromatase (Homo sapiens)
not listed: [1]
inactive: all other assays above

CN1C(=O)CC[C@H]1c1cccnc1
inactive: [13] | [4] | [14] | Aromatase (Homo sapiens) | [17] | [15] | [18] | [9] | [10] | [11] | [12]

N#Cc1ccccc1
not listed: [3] | [5] | [6] | [7] | [19]
inactive: all other assays above

N[C@H](Cc1c[nH]c2ccccc12)C(=O)O
not listed: [3] | [5] | [6] | [7] | [8] | [16] | [19]
inactive: all other assays above

COc1ccc(C)cc1N
not listed: [8] | [13] | [16] | [19]
inactive: all other assays above

C[C@]12CC[C@@H]3c4ccc(O)cc4CC[C@H]3[C@@H]1C[C@@H](O)[C@@H]2O
not listed: [3] | [5] | [6] | [7] | [8] | [19]
inactive: all other assays above

Clc1ccccn1
inactive: [13] | [1] | [2] | [4] | [14] | [15] | [16] | [9] | [10] | [11] | [12]

CC(C)(C#N)c1cc(Cn2cncn2)cc(C(C)(C)C#N)c1
inactive: [4] | [14] | [17] | [15] | [18] | [19] | [16] | [9] | [10] | [11] | [12]

CCCOC(=O)c1ccccc1
not listed: [3] | [5] | [6] | [7] | [12] | [16] | [19]
inactive: all other assays above

O=S(=O)(O)c1ccccc1
not listed: [3] | [5] | [6] | [7] | [9] | [16] | [18] | [19]
inactive: all other assays above

O=C1C(c2[nH]c3ccccc3c2O)=Nc2ccccc21
active: [9] 18.8 µM
not listed: [3] | [5] | [6] | [7] | [8] | [18] | [19]
inactive: all other assays above
